# Source: PubChem BioAssay
# This is a sample that favours compounds with a hit; in the whole collection about 3.7% have one here.
# BoNT-F LC inh – inhibitors of Botulinum neurotoxin F light chain protease; inhibition, % at 10 µM; hit rate 0.22% among 360,000; Multiplex microsphere protease cleavage assay, flow cytometry; in the data active means inhibition above about 35%, passing the limit was not always enough; inconclusive means no clear call, values can overlap the other calls; further: plate controls were buffer without enzyme for full effect and enzyme alone for no effect
# BoNT-A LC inh2 – inhibitors of Botulinum neurotoxin A light chain protease; multiplex microsphere protease substrate cleavage, flow cytometry; hit rate 0.17% among 360,000; inhibition, % at 10 µM; further: plate controls were buffer without enzyme for full effect and enzyme alone for no effect
# MazF activator – activators of E. coli MazEF toxin-antitoxin RNase; activation, % at 20 µM; hit rate 0.32% among 350,000; FAM/BHQ RNA-DNA oligo cleavage fluorescence, 5 h; P0AE70; in the data active means activation above about 50%
# Anthrax LF inh2 – inhibitors of Bacillus anthracis lethal factor protease; hit rate 0.12% among 360,000; inhibition, % at 10 µM; P15917; multiplex microsphere protease cleavage assay, LF; further: plate controls were buffer without enzyme for full effect and enzyme alone for no effect
# Target sequence (P15917 whole entry, looked up): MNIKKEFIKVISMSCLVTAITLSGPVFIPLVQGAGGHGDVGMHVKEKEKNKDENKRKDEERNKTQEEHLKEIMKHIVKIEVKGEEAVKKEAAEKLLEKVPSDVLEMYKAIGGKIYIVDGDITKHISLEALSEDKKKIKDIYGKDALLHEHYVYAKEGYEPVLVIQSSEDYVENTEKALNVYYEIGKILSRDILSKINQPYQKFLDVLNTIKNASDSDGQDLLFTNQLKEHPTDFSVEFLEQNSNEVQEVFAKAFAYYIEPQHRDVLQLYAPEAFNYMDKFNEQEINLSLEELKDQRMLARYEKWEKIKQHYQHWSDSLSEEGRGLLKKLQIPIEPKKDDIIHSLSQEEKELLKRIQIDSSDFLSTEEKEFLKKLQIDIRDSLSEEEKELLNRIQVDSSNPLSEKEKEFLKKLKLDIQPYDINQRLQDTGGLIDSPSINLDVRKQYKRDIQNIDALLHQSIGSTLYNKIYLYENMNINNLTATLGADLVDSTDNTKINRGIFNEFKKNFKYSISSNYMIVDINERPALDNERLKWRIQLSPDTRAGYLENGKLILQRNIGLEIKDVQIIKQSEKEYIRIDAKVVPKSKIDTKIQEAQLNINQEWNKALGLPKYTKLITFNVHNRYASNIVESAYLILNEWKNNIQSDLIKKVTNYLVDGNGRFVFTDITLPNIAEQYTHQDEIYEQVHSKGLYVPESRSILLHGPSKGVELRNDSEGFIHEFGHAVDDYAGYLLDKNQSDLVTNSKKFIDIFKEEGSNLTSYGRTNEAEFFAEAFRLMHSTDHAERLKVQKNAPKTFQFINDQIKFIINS
# Autofluor counter – compound fluorescence in toxin protease inhibitor counterscreen. hit rate 3.1% among 360,000. AID 624483. fluorescence intensity (no concentration beside the values). compound autofluorescence counterscreen, microsphere flow cytometry; hits give high values; in the data active means fluorescence intensity above about 16000; inconclusive means no clear call, values can overlap the other calls
# Numbers without * were called inactive; ? = inconclusive; nt = not tested or not shown. Unless noted, no stated cut-off is given here; in the data, active means inhibition above about 30%; inconclusive means no clear call, values can overlap the other calls; inactive means below that.
SMILES,BoNT-F LC inh,BoNT-A LC inh2,MazF activator,Anthrax LF inh2,Autofluor counter
Cc1c(OCc2nn[nH]n2)ccc2c3c(c(=O)oc12)CCCC3,1,2,0,-1,22827*
O=c1[nH]cnc(O)c1C1C=CC=CC=C1,-2,0,-2,-5,2889
CCOC(=O)c1cc2sccc2n1Cc1ccccc1,14,1,-5,0,7664
CCCc1nc2c3ccccc3ccn2c1Cc1cccc(F)c1,0,1,nt,6,6281
[O-][n+]1ccc(CC(O)(C(F)(F)F)C(F)(F)F)cc1,-12,0,3,-1,3225
Cc1nn(C)cc1CNC(=O)c1cccc(Br)c1,12,1,12,0,3431
Cc1cccc(C)c1NC(=O)N1CCC(c2nc3ccccc3o2)CC1,0,?,4,1,23165*
COc1cccc(-c2nn(Cc3ccccc3)cc2CO)c1,-2,-3,1,-3,6005
O=C(CSc1n[nH]c(-c2ccncc2)n1)NCCc1ccccc1,-6,0,8,1,2758
Cc1cc(NS(=O)(=O)c2ccc(NC(=O)C(C)Oc3ccc(Cl)cc3)cc2)no1 (centres undefined),20,16,-2,2,17111*
CCOC(=O)c1c(C)[nH]c(C(=O)CN2C(=O)NC(C)(c3ccc4ccccc4c3)C2=O)c1C (centres undefined),-2,-2,-6,-3,20042*
Cc1ccc(CNCCC2=CCCCC2)cc1,-12,?,9,-6,16821*
c1ccc2c(NC3CCCC3)nnc(NC3CCCC3)c2c1,-4,2,8,2,3938
CCOC(=O)c1c(C)oc2cc(Br)c(OC)cc12,-4,-3,7,-1,25149*
CCOC(=O)N1CCN(CC(=O)N2c3ccccc3Sc3ccccc32)CC1,-15,-2,1,-4,3824
O=C1c2cccc([N+](=O)[O-])c2C(=O)N1C1CCCCC1,-3,-1,3,-5,3218
Cc1ccc(C)c(S(=O)(=O)NCC(=O)Nc2sc3c(c2C(N)=O)CCC(C)C3)c1 (centres undefined),6,0,56*,0,2585
CCCCC(=O)NC(=S)Nc1ccc(NC(=O)C(C)C)c(OC)c1,-5,0,3,-3,4417
C/C(=N\NC(=O)c1c[nH]c2ccccc12)c1ccc(C)o1,-4,-2,3,-1,23011*
Cc1[nH]c2ccc(OC(F)(F)F)cc2c1CCNCc1cccc([N+](=O)[O-])c1,?,0,15,-2,3991
CCCC(=O)OC1CC(C)N(C(=O)c2ccccc2)c2ccc(C)cc21 (centres undefined),5,0,-3,4,3289
COc1cc2cc(CN(CCO)S(=O)(=O)c3ccccc3Cl)c(=O)[nH]c2cc1OC,-2,?,1,-2,16702*
Cc1cc(C(=O)NCc2ccccc2)no1,17,13,1,-16,15472
C=CCn1c(SCC(=O)c2ccc(NS(=O)(=O)c3ccccc3)cc2)nnc1-c1cccs1,0,?,-9,0,20128*
NC(CCc1ccccc1)c1csc(NC(=O)Nc2ccccc2Oc2ccccc2)n1 (centres undefined),-33,0,nt,-7,3887
SMILES,BoNT-F LC inh,BoNT-A LC inh2,MazF activator,Anthrax LF inh2,Autofluor counter
O=C(NCc1ccco1)c1noc2c1CCCCC2,-6,-2,-1,-8,16534*
CCN1C(=O)c2ccccc2S(=O)(=O)c2ccc(C(=O)NCC(OC)OC)cc21,1,2,3,13,3675
C=C(C)C1CC=C(C)/C(=N\NC(=O)CCC(=O)Nc2ccc(C)c(C)c2)C1 (centres undefined),-18,-2,3,1,4330
COC(=O)c1ccc(Cn2c(C)c(C(=O)NCc3ccco3)sc2=O)o1,4,0,nt,0,3844
Cc1cc(C)c(NC2=NS(=O)(=O)c3ccccc32)c(C)c1,1,?,-5,-3,22474*
Cc1ccccc1C(=O)Nc1ccccc1C(=O)NCc1ccccc1,-2,0,-2,-3,21881*
CSc1nnc([C@@H](N)Cc2c[nH]c3ccccc23)o1,0,1,9,0,3260
O=C(Cn1cnnn1)OCC(=O)c1ccc(Cl)s1,1,2,1,1,22766*
Cc1cc(=O)[nH]c(SCCCOc2ccc(F)cc2)n1,-1,0,-6,1,23808*
CCn1c(=N)n(CC(O)c2ccco2)c2ccccc21 (centres undefined),-19,-11,-12,-2,28325*
CCOC(=O)CN1C(=O)C(=O)N(Cc2c(F)cccc2Cl)C1=O,9,0,2,15,3668
Fc1ccc2c(c1)C(c1ccc(N3CCOCC3)cc1)=NNC(c1cccs1)=N2,3,?,2,-2,19055*
COc1ccc(NC(=O)CSc2nnc(-c3ccccc3)n2N)cc1,-1,0,-7,-4,3565
Cc1cc(C)cc(C(O)c2ncc(-c3ccccc3Cl)[nH]2)c1 (centres undefined),-6,0,nt,-2,3052
Cc1ccc(CC(CC(=O)O)C(=O)NC2CCCCC2)cc1 (centres undefined),-3,-1,8,-2,22833*
Brc1ccc(Cn2c(-c3cncs3)nc3ccccc32)cc1,-9,-1,1,5,10760
CCc1nc2ccc(C(=O)Nc3cc(-c4ccccc4)ccc3OC)cn2c1N(CCN(C)C)CC1CC1,-4,-1,nt,-8,3570
COc1ccc(N2CC(C(=O)NCCCN3CCOCC3)CC2=O)cc1 (centres undefined),2,0,3,1,23842*
CNc1cncc(-c2ccoc2)n1,-3,0,nt,-8,3887
CN1CCN(c2cc(C(F)(F)F)nc(-c3ccccn3)n2)CC1,-6,-1,12,-9,4719
CCOC(=O)N1CCC(N2CCN(S(=O)(=O)c3ccc(Cl)cc3)CC2)CC1,3,?,-23,2,19293*
CSc1ccc(CCNC(=O)C2CCCN(c3nn4c(=O)cc(C)nc4s3)C2)cc1 (centres undefined),nt,nt,-24,nt,nt
O=C(c1cc2c(s1)CCCC2)N1CCN(Cc2ccc3c(c2)OCO3)CC1,-3,0,2,0,3181
O=S1(=O)CC2(N3CCOCC3)CCCCCCC21 (centres undefined),-1,-2,-8,0,23822*
CCOc1cccc(C=Nc2cc(C)cc(C)c2O)c1O,4,?,12,-1,22996*
CC(NC(=O)c1ccc2c(c1)OCO2)C1CCCO1 (centres undefined),1,0,-6,0,22158*
CCOc1ccc(-c2cc(C(=O)NCCCN3CCCC3)c3ccccc3n2)cc1,-6,-2,10,-2,6564
COc1ccccc1NC(=O)CSc1nnc(-c2ccco2)n1Cc1ccco1,-1,0,2,0,19643*
